From the supplement of paper PMC6555819

Columns and labels:
Assay in all cases: PBM binding z-score (relative to random genomic background probes); higher = stronger binding; sequences stand for … in GC…GCGATTGACAGCGTAGAATGAAGG
[1] = system: LXRa:RXRa (NR concentration 270 nM, RXRa partner concentration 90 nM)
Summary of the method: (§1)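 Ligand-free nuclear receptor dimers were applied to custom Agilent 4×180K protein-binding microarrays whose double-stranded probes carried direct-repeat seeds, single-nucleotide variants, half-site ablations and random human genomic background sequences in 34-nt variable regions. Incubation lasted 1 h. Binding z-scores were computed against the random background probes from regression-normalized fluorescence.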

[2] = system: LXRa homodimer (NR concentration 270 nM)
Summary of the method: as §1

[3] = system: LXRb homodimer (NR concentration 270 nM)
Summary of the method: as §1

[4] = system: PPARa:RXRa (NR concentration 270 nM, RXRa partner concentration 90 nM)
Summary of the method: as §1

[5] = system: PPARg:RXRa (NR concentration 180 nM, RXRa partner concentration 90 nM)
Summary of the method: as §1

[6] = system: PPARg:RXRa 270nM:90nM, anti-RXR (NR concentration 270 nM, RXRa partner concentration 90 nM)
Summary of the method: as §1

[7] = system: PPARg:RXRa 30nM:10nM, anti-RXR (NR concentration 30 nM, RXRa partner concentration 10 nM)
Summary of the method: as §1

[8] = system: PPARg:RXRa 90nM:30nM, anti-RXR (NR concentration 90 nM, RXRa partner concentration 30 nM)
Summary of the method: as §1

[9] = system: PPARg:RXRa DBDmut IVT, anti-RXR (DBD mutation: RXRa K156A/R161A, NR concentration 270 nM, RXRa partner concentration 90 nM)
Summary of the method: as §1

[10] = system: PPARg:RXRa IVT, anti-PPARg (NR concentration 270 nM, RXRa partner concentration 90 nM)
Summary of the method: as §1

[11] = system: PPARg DBDmut:RXRa IVT, anti-PPARg (DBD mutation: PPARg1 K132A/R137A, NR concentration 270 nM, RXRa partner concentration 90 nM)
Summary of the method: as §1

[12] = system: PPARg DBDmut IVT, anti-PPARg (DBD mutation: PPARg1 K132A/R137A, NR concentration 270 nM)
Summary of the method: as §1

[13] = system: PPARg homodimer (NR concentration 180 nM)
Summary of the method: as §1

[14] = system: PXR:RXRa (NR concentration 270 nM, RXRa partner concentration 90 nM)
Summary of the method: as §1

[15] = system: PXR homodimer (NR concentration 270 nM)
Summary of the method: as §1

[16] = system: RARa:RXR (NR concentration 270 nM, RXRa partner concentration 90 nM)
Summary of the method: as §1

[17] = system: RARa homodimer (NR concentration 270 nM)
Summary of the method: as §1

[18] = system: RARb:RXRa (NR concentration 270 nM, RXRa partner concentration 90 nM)
Summary of the method: as §1

[19] = system: RARb homodimer (NR concentration 270 nM)
Summary of the method: as §1

Row | Sequence | PBM binding z-score [1] | PBM binding z-score [2] | PBM binding z-score [3] | PBM binding z-score [4] | PBM binding z-score [5] | PBM binding z-score [6] | PBM binding z-score [7] | PBM binding z-score [8] | PBM binding z-score [9] | PBM binding z-score [10] | PBM binding z-score [11] | PBM binding z-score [12] | PBM binding z-score [13] | PBM binding z-score [14] | PBM binding z-score [15] | PBM binding z-score [16] | PBM binding z-score [17] | PBM binding z-score [18] | PBM binding z-score [19]
1 | TAGCCTAGGTCATACAGGGGCCAGTATAGAAAGC | 3.34 | 0.359 | 0.751 | 3.72 | 2.36 | 2.35 | 0.845 | 1.62 | 1.94 | 2.89 | 0.2 | -0.11 | 1.83 | 2.1 | -0.101 | 3.56 | 0.204 | 3.91 | 3.38
2 | TTACCAAGGTGAACGGTCGTTGATGCACGCCTTG | 0.744 | -0.159 | -0.974 | 2.04 | 1.77 | 2.8 | 1.17 | 2.35 | 2.31 | 3.55 | 1.13 | 0.904 | 0.997 | -0.0425 | -0.818 | 0.693 | -0.752 | 2.03 | 1.31
3 | TGAATGAGGTTAAATATCAGGGAACGTGGCGTCG | 2.5 | -0.0698 | 0.686 |  | 2.51 | 3.17 | 1.45 | 2.46 | 2.43 | 2.35 | 0.916 | 0.956 | 0.766 | 1.35 | 0.413 | 1.91 | 0.347 | 2.17 | 0.735
4 | TCTCGGAGGACACTAAAGGTCAGAGCTCGACATC | 5.15 | 5.33 | 0.134 |  | 1.47 | 2.94 | 2.78 | 2.97 | 1.65 | 1.59 | -0.114 | -0.191 | 2.43 | 3.8 | 0.66 | 4.14 | 0.456 | 3.84 | 4.7
5 | AACGAAAGGTCGAAGGTGAGTATACCCACCCGAA | 3.94 | 0.129 | 0.37 |  | 4.7 | 4.9 | 2.35 | 3.92 | 0.349 | 2.16 | 0.625 | -0.0943 | 0.991 | 3 | -0.293 | 4.48 | 0.698 | 3.79 | 2.48
6 | AGAATGGGGTTATACGTAGATCAGGGAAGAAAGT | 2.95 | 0.583 | 2.07 | 5.16 | 3.69 | 4 | 1.39 | 3.03 | 4.84 | 2.95 | 2.51 | 1.53 | 1.86 | 2.56 | 1.48 |  | 1.54 | 1.93 | 1.67
7 | CGAACAAGGTCATTGACAGGACAGTGAATAGTAA | 5.4 | 1.2 | 1.12 |  | 5.6 | 5.66 | 2.36 | 4.75 | 4.08 | 4.81 | 1.05 | 0.903 | 2.11 | 4.12 | 1.79 | 4.28 | 1.42 | 5 | 3.92
8 | AATACAGGGTAACTAGGCCAGAGTAGGTACGAAT | 0.106 | -0.23 | -0.0777 |  | 2.82 | 2.44 | 0.877 | 1.88 | 3.4 | 4.67 | 1.24 | 0.826 | 0.854 | -0.078 | 0.0219 | -0.00374 | 0.0183 | 0.804 | 0.549
9 | AGAACGAGGTCACGCTGAGTTGATAGCAGAGTAG | 6.2 | 0.912 | 0.705 | 6.34 | 9.52 | 8.1 | 6.32 | 7.52 | 6.78 | 7.41 | 3.83 | 1.29 | 4.17 |  | 2.35 | 6.71 | 1.26 |  | 4.38
10 | GCTGCTAGGTCAACTGATGGTCACCTAAAGCTCG | 3.3 | 0.787 | 0.117 | 3.99 | 3.2 | 3.59 | 0.832 | 2.56 | 5.16 | 4.59 | -0.0462 | -0.599 | 1.66 | 2.06 | -0.358 | 3.26 | 0.182 | 4.24 | 3.93
11 | GCTAGTTGGTCAGTAAAATGTCACACACCGGTCG | 0.173 | -0.0317 | -0.257 |  | 0.556 | -0.103 | -0.158 | 0.223 | 0.762 | 0.672 | 0.0763 | -0.339 | 1.21 | -0.0576 | 0.0723 | 0.0348 | 0.262 | 0.995 | 1.43
12 | CAGCATAGGTCAGGGCCAGTATAGGAGGAACGTT | 2.57 | -0.16 | -0.316 | 3.86 | 2.08 | 1.98 | 0.464 | 0.958 | 0.577 | 1.1 | -0.177 | -0.223 | 1.42 | 1.36 | 0.189 | 2.17 | 0.463 | 3.89 | 3.19
13 | ATATGTAGGTTAGGGTCAGTCAGAAAGTAGGGAA | 2.82 | 0.758 | 1.69 | 4.61 | 6.72 | 5.54 | 3.24 | 4.97 | 6.27 | 6.71 |  | 1.66 | 2.59 | 2.64 | 1.6 | 3.41 | 2.63 | 3.22 | 3.34
14 | CCAACTAGGTCAAAGGACAGTGAAAGGCGACGTA | 2.56 | 0.453 | 0.227 | 5.08 | 9.64 | 8.24 | 6.76 | 8.84 | 7.57 | 7.88 |  | 0.729 | 1.68 | 1.09 | 0.436 | 2.36 | 0.964 | 4.07 | 3.15
15 | GATACAGGGTCAGCTACAGGCCAGAGTATGGAAA | 2.54 | -0.531 | -0.596 | 4.88 | 4.13 | 3.43 | 0.683 | 2.17 | 1.22 | 2.25 | 0.112 | -0.146 | 1.47 | 2.17 | -0.273 | 3.3 | 0.244 | 4.02 | 2.99
